Bioassay records: PubChem, several laboratories
Many of the other results were omitted from the sample, so hits are more common in it than they were.
PglD inh: inhibitors of Campylobacter jejuni PglD acetyltransferase; purified PglD enzyme, DTNB colorimetric CoA detection; inhibition, % at 12.5 µM; 360,000 tested, 0.098% active; in the data active = inhibition above about 16%, passing the limit was not always enough
ARNT-TACC3 inh: disrupts binding between human ARNT and TACC3; Q9Y6A5; AlphaScreen His-ARNT PAS-B/GST-TACC3 binding, luminescence; TACC3 fragment carries E629A point mutation; inhibition, % at 9.99 µM; 390,000 tested, 0.66% active; AID 623870;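 active = mean inhibition of replicates at least 50% and at least half of replicates each reaching 50%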;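 also: 0% = complete ARNT plus TACC3 wells and 100% = ARNT alone without TACC3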
ALR H2O2 inh: inhibitors of human sulfhydryl oxidase ALR | inhibition, % (concentration not given with the values) | AID 485317 | purified ALR, DTT oxidation, H2O2 HRP-luminol luminescence | 290,000 tested, 3.8% active | P55789;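 active = mean replicate inhibition above about 79%, with every replicate also reaching it, limit read from the data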
CendR NRP1 mod: alters CendR peptide binding to human NRP-1 | O14786 | FAM-RPARPAR peptide binding to NRP-1, fluorescence polarization | inhibition, % at 25 µM | 360,000 tested, 0.85% active;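 active = inhibition or corrected inhibition above about 18%, plus a signal ratio from 0.5 to 1.5, limit read from the data, passing the limit was not always enough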
ERp5 inh: inhibitors of human ERp5 | Q15084 | ERp5 insulin aggregation, absorbance 650 nm, 90 min | inhibition, % at 9.99 µM | 350,000 tested, 0.05% active | AID 651711;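 active = mean replicate inhibition above about 25%, with every replicate also reaching it, limit read from the data, passing the limit was not always enough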
Target sequence (Q15084 whole entry, looked up): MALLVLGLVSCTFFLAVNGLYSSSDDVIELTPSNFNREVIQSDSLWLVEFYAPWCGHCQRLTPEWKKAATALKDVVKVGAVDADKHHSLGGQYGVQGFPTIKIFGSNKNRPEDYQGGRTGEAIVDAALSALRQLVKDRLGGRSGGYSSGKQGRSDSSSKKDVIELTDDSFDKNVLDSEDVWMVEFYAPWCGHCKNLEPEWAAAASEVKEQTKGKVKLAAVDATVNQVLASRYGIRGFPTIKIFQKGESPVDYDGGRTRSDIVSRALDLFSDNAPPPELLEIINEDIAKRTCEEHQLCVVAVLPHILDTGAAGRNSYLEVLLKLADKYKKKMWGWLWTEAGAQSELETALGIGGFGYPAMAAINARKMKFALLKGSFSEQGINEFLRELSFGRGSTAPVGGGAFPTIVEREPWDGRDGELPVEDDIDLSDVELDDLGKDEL
PDI turbidity: PDI (human) enzyme inhibition; P07237; PDI insulin aggregation turbidity, A650, 90 min; inhibition, % at 10 µM; 350,000 tested, 0.052% active; AID 588391;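 active = mean inhibition across replicates of 30% or more, whatever share of single replicates reach that level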
Active calls of the source: *; ? = inconclusive; . = no result shown.

SMILES | PglD inh | ARNT-TACC3 inh | ALR H2O2 inh | CendR NRP1 mod | ERp5 inh | PDI turbidity
O=C1N=NC(=O)N1c1ccccc1 | 1 | -3 | 87* | -17 | 1 | -5
O=C(Nc1nnc(C2=COCCO2)o1)c1cccc(F)c1 | 0 | 40 | -1 | 14 | 5 | 6
COc1ccccc1CN(C)C[C@@H]1OCc2cn(nn2)CCCC(=O)N([C@@H](C)CO)C[C@@H]1C | 2 | -5 | . | . | -3 | .
CCOC(=O)c1c(NC(=O)COc2ccccc2C#N)sc2c1CC(C)(C)NC2(C)C | -4 | -2 | -15 | 22* | 0 | 1
COc1ccc(NC(=O)Nc2cccc3c2O[C@H](CN(C)Cc2ccncc2)[C@@H](C)CN([C@H](C)CO)C3=O)cc1 | -2 | -3 | . | . | -4 | .
CN(O)/C=C1\C(=O)Nc2ccccc21 | 6 | -15 | ? | 4 | . | -2
CCN(CC)c1cccc(OC2=NS(=O)(=O)c3ccccc32)c1 | . | 0 | 99* | -20 | . | 0
Cc1cccc(Cn2c(N(C)Cc3ccccc3)nc3c2c(=O)[nH]c(=O)n3C)c1 | -5 | 0 | -13 | 26* | 0 | -5
O=C(CN(Cc1ccccc1)S(=O)(=O)c1ccccc1)N/N=C/c1ccc([N+](=O)[O-])cc1 | -3 | 5 | 0 | -2 | . | -1
Cc1cccc(Cn2nnc3ccccc32)c1O | -7 | -26 | 90* | 2 | 1 | 5
COc1ccc(C2=Nn3c(nnc3-c3ccccc3OC)SC2)cc1OC1CCOC1 (centres undefined) | 4 | 47* | 0 | 15 | 0 | 0
O=c1c2cc(N3CCOCC3)ccc2[nH]c(=S)n1CCCN1CCN(c2ccccc2F)CC1 | . | . | 2 | . | . | .
COc1ccc(S(=O)(=O)N(C)C[C@H]2OCCCC[C@@H](C)Oc3ccc(NC(=O)Nc4ccccc4)cc3C(=O)N([C@@H](C)CO)C[C@H]2C)cc1 | 0 | 20 | . | . | . | .
CC(C)c1ccc(S(=O)(=O)N2CCN(CC(=O)c3ccc(O)c(O)c3)CC2)cc1 | -1 | 32 | 99* | -9 | -29 | 6
COc1ccc(-c2ccc3c(c2)[C@@H]2[C@@H](CCN2C(=O)Nc2ccccc2OC)[C@@H](CO)N3C)cc1 | 5 | -5 | . | . | -2 | .
COc1ccc(NC(=O)Nc2ccc3c(c2)CC(=O)N([C@@H](C)CO)C[C@@H](C)[C@H](CN(C)S(=O)(=O)c2c(C)noc2C)O3)cc1 | 0 | -13 | . | . | 22 | .
CCC(=O)Nc1ccc2c(c1)OC[C@@H](C)N(CC1CCOCC1)C[C@@H](C)[C@H](OC)CN(C)C2=O | -3 | -9 | . | . | 4 | .
Cc1ccc(S(=O)(=O)Nc2ccc3c(c2)CC(=O)N([C@@H](C)CO)C[C@@H](C)[C@@H](CN(C)C)O3)cc1 | 0 | -1 | . | . | 3 | .
COc1cccc(NC(=O)CSc2nc(=O)n(CCN(C)C)c3c2CCCC3)c1 | 0 | 2 | 97* | -7 | 3 | -2
Cc1ccc(SCC(=O)OC(C)C(=O)Nc2ccc(S(N)(=O)=O)cc2)cc1C (centres undefined) | 1 | . | . | 44* | -1 | -3
Cc1cc(=O)oc2c(N)c(O)ccc12 | 1 | -6 | 97* | -5 | -2 | -4
NC(=O)C1CCN(c2nc(-c3ccccc3Br)cs2)CC1 | . | . | 2 | . | -3 | .
COCc1cc(C)nc(OCC(=O)N/N=C/c2ccccc2O)c1C#N | . | 81* | 17 | 10 | 0 | -11
CCOC(=O)c1[nH]c2ccc(C)cc2c1N=CN(CC)CC | 5 | 5 | 99* | 3 | . | 8
Oc1ccc(-c2nccc(-c3cccs3)n2)cc1 | -2 | 6 | 89* | 2 | . | -6
SMILES | PglD inh | ARNT-TACC3 inh | ALR H2O2 inh | CendR NRP1 mod | ERp5 inh | PDI turbidity
C=CC(=O)Nc1sc2c(c1C(N)=O)CCCC2 | 5 | -4 | ? | -8 | -3 | 2
O=C(CSc1c2c(nc3ccc(Cl)cc13)CCCC2)NCCCN1CCOCC1 | 0 | -4 | 98* | -4 | . | -13
O=C(COC(=O)CCNS(=O)(=O)c1ccc(Cl)cc1)NCc1ccco1 | 2 | -7 | -4 | 19* | . | -9
C/C(=N\NC(=S)Nc1ccc(F)cc1)C1CC1 | 3 | 22 | 98* | -6 | -2 | -3
O=C(Nc1ccccc1N1CCOCC1)c1cccc(F)c1 | 3 | -2 | 96* | -4 | 1 | 8
O=C(N[C@@H]1CC[C@H](CCn2cc(Cc3ccccc3)nn2)O[C@H]1CO)c1ccccn1 | 0 | 3 | . | . | -1 | .
O=C1/C(=C/c2cccnc2)CCc2c1[nH]c1ccccc21 | . | -1 | -11 | 2 | 0 | 3
Cc1ccc(C(=O)Nn2cnnc2)cc1[N+](=O)[O-] | 0 | -3 | 3 | 26* | 2 | -5
Cc1ccc(NC(=O)Nc2cccs2)cc1 | 13 | -7 | 98* | -21 | . | 3
C[C@H](CO)N1C[C@H](C)[C@H](CN(C)Cc2ccc3c(c2)OCO3)Oc2ccc(NC(=O)Cc3ccccc3)cc2CC1=O | -2 | . | . | . | -2 | .
COCCN1C=C(C(=O)OC)C(c2cc(Br)c(OC)c(OC)c2)C(C(=O)OC)=C1 | 1 | -11 | 7 | 6 | . | -4
CN(C)c1ccc(C=C2C(=O)OC(C)(C)OC2=O)cc1 | . | -13 | 59 | -7 | 6 | 6
Cc1ccccc1CSCC(=O)NCc1ccco1 | . | . | 88* | -7 | -3 | 5
